From PubChem BioAssay
This is a sample that favours compounds with a hit; in the whole collection about 2.4% have one here.
STAT3 blocker = reduces IL-6 driven STAT3 reporter signal | U3A cells, IL-6 STAT3-luciferase reporter, luminescence; host cell line lacks STAT1 | inhibition, % at 5.5 µM | 190,000 tested, 0.89% active;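 active = inhibition above the mean inhibition across all screened compounds plus 3 SD, cut at about 44% in these data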;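 also: 0% = DMSO only wells and 100% = 100 µM nifuroxazide control wells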
HSF1 inhib = HSF1 inhibition; 300,000 tested, 0.77% active; NIH3T3-HGL HSE-luciferase, MG132-induced, luminescence 8 h; hits give low values; activity change, negative = inhibition, % at 7.5 µM (by protocol);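 active = more than half of replicate wells show activity change below -50%, luminescence cut by over half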;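 also: luciferase reports HSF-1 transcriptional activity via heat shock element; 0% = median of DMSO wells and -100% = zero luminescence signal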
PPC-1+TRAIL kill = compounds killing PPC-1 cancer cells with TRAIL present (potentiator screen, no TRAIL-free arm). PPC-1 cells + TRAIL, ATPLite viability luminescence. cell killing (% activity), % at 4 µM or 5 µM. 220,000 tested, 0.41% active;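 active = cell killing above 50% in the first pass at 4 µM, then a duplicate retest at 5 µM averaging 50% or more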;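 also: plate controls were cells with TRAIL plus DMSO for no effect and medium-only wells lacking cells for full effect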
HSP90 inh = blocks HSP90-mediated luciferase refolding in reticulocyte lysate; Rabbit reticulocyte lysate, luciferase refolding luminescence, 3 h; AID 1789; inhibition, % at 5.6 µM; 290,000 tested, 0.91% active;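 active = inhibition above the screen-wide mean plus 3 SD, computed separately per campaign, cut at about 16% in these data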;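 also: 0% = DMSO wells and 100% = 60 µM geldanamycin wells; inhibitors lower the luminescence because luciferase stays unfolded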
TRAIL sens C8 = caspase-8 TRAIL sensitization. NB7+C8 cells + TRAIL, ATPlite viability luminescence. inhibition (viability loss, TRAIL sensitization), % at 10 µM. 360,000 tested, 1% active. AID 624354;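 active = compounds causing at least 50% loss of cell viability in the single-dose screen, relative to plate controls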
STAT1 blocker = inhibitors of IFN-gamma induced STAT1 signaling; AID 920; 200,000 tested, 0.35% active; inhibition, % at 5.5 µM; NIH 3T3 STAT1-luciferase reporter, luminescence;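 active = inhibition above a set limit, the mean inhibition across all tested compounds plus 3 SD, cut at about 34% in these data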;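 also: 0% = IFN-gamma with DMSO and 100% = IFN-gamma with 300 µM nifuroxazide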
PPC1 cytotox = PPC-1 cell cytotoxicity; PPC-1 viability, ATPlite luminescence, overnight; AID 1447; shares compounds with PPC-1+TRAIL kill; cytotoxicity, % at 5 µM; 1,200 tested, 50% active;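 active = reconfirmed compounds whose average cytotoxicity reaches 50% or more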;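 also: 0% = DMSO-treated cells and 100% = wells holding medium but no cells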
* marks the source's active call; other numbers are inactive results; . = no result given.

SMILES	STAT3 blocker	HSF1 inhib	PPC-1+TRAIL kill	HSP90 inh	TRAIL sens C8	STAT1 blocker	PPC1 cytotox
COc1ccc(/C=C/c2cc(C(=O)O)c3ccccc3n2)cc1	.	.	96*	2	94*	.	96*
Cc1ccc(NCc2ccccc2O)cc1	14	-1	-3	-1	-3	0	-7
O=C(CSc1nnc(-c2csc3c2CCCC3)o1)Nc1ccccc1	4	2	58*	-2	77*	-42	56*
O=c1[nH]cnc2scc(-c3ccc(-c4ccccc4)cc3)c12	33	14	58*	2	42	-60	60*
Cc1cccnc1C(NC(=O)C1CCN(CCCOc2ccccc2)CC1)c1ccc(F)cc1 (stereo not given)	.	.	.	.	-20	.	.
COc1cc(NC(=O)c2cccs2)ccc1NC(=O)Cc1ccccc1	.	3	.	-3	3	.	.
CCC(NC(=O)c1ccccc1NC(=O)c1ccc(C)cc1)C(=O)O (stereo not given)	-1	-3	16	1	-1	10	7
CC1CC(=O)Nc2ccccc2N1C(=O)Nc1ccc(F)cc1 (stereo not given)	.	-8	13	5	-13	.	10
COc1cc2nc(CN3CCN(S(=O)(=O)c4ccccc4[N+](=O)[O-])CC3)[nH]c(=O)c2cc1OC	.	.	.	.	-6	.	.
O=C(NCCN1CCC(n2c(=O)[nH]c3ccccc32)CC1)c1cccnc1Cl	.	.	.	.	3	.	.
O=C(Nc1ccccc1N1CCOCC1)c1cccc2ccccc12	.	.	.	.	-20	.	.
CCNC(=S)NNC(=O)c1cc(-c2cccc(C)c2)nc2ccccc12	27	28	66*	2	61*	13	65*
COCCN1C(=O)C(C(=O)OC)CC2=C1CC(C)(C)CC2=O (stereo not given)	.	.	.	.	-11	.	.
Oc1ccc(-c2cn3ccccc3n2)cc1O	.	14	.	-4	26	.	.
COc1cccc(S(=O)(=O)Nc2ccc(C(=O)Nc3ccncc3)cc2)c1	1	-14	10	2	19	15	.
O=C1c2cccc3cccc(c23)C(=O)N1c1nccs1	22	.	13	-4	2	-6	.
CCOc1ccc(NC(=O)N2CCN(S(C)(=O)=O)CC2)cc1	-2	-35	14	-8	-4	-8	.
CC(C)(C)OC(=O)N1CCN(c2ccc(NC(=O)Cn3nnc(-c4ccccc4)n3)cc2)CC1	6	3	-1	1	-1	0	.
COc1cccc2c1C(=O)c1c(O)c3c(c(O)c1C2=O)C[C@@](O)(C(=O)CO)C[C@@H]3OC1CC(N)C(O)C(C)O1 (stereo not given in full)	.	.	.	.	45	.	.
COc1ccc(S(=O)(=O)NCC(c2cccnc2)N2CCN(C)CC2)cc1C (stereo not given)	7	-6	6	1	-8	7	.
COc1ccc(S(=O)(=O)N2CC=C(c3ccccc3)CC2)cc1OC	.	.	.	.	-4	.	.
COc1ccc(/C=C/c2nc3ccccc3n2Cc2ccc(OC)c(OC)c2)cc1	-7	24	56*	1	33	-94	55*
CN(C)CCNC(=O)Cn1nc(C(F)F)cc1C1CC1	6	-7	-8	3	6	7	-14
Cc1ccc(Cc2c(-c3ccc(F)cc3)nc3c(C)cc(Br)cn23)cc1	.	.	.	.	7	.	.
CCN(CC)CCCNc1nc2cc(OC)c(OC)cc2c2nc(-c3ccccc3)nn12	0	-4	26	5	11	-3	22
SMILES	STAT3 blocker	HSF1 inhib	PPC-1+TRAIL kill	HSP90 inh	TRAIL sens C8	STAT1 blocker	PPC1 cytotox
O=C1c2ccccc2C(=O)C1c1ccccn1	.	20	25	-1	34	.	.
COc1cc(C(=O)N2Cc3cc4ccccc4nc3C2C)cc(OC)c1OC (stereo not given)	.	.	.	.	0	.	.
O=C(Nc1nc2ccccc2[nH]1)c1cc2ccccc2o1	26	21	68*	6	66*	-22	69*
COc1ccc(CSc2nc3ccccc3[nH]2)cc1	37	60	58*	10	69*	-9	55*
Cc1ccccc1N=CC1=C(O)c2ccccc2C1=O	99*	-9	84*	10	90*	80*	82*
COc1ccc(NC(=O)Nc2ccc(Cc3ccncc3)cc2)cc1OC	16	-5	11	0	-5	-9	.
CC(C)c1ccc(Nc2nnc(SCC(=O)Nc3ncc(S(=O)(=O)c4ccc([N+](=O)[O-])cc4)s3)s2)cc1	1	0	64*	1	76*	3	65*
CCn1c(SCC(=O)N(C)c2c(N)n(Cc3ccccc3)c(=O)[nH]c2=O)nnc1-c1cccs1	.	.	.	.	-4	.	.
CCOC(=O)C1C(=O)NCC2CCCC21 (stereo not given)	4	4	6	-3	7	5	4
CCN(C(=O)c1cccs1)c1nc(-c2ccc(OC)cc2)cs1	32	27	16	3	15	-19	.
Cc1nnc2sc(-c3ccccn3)nn12	11	3	12	-2	-8	1	3
COc1cc(/C=N/Nc2nncn2/N=C/c2ccc(O)c(OC)c2)ccc1O	1	11	83*	12	75*	-13	83*
Nc1nc(Nc2ccc(Cl)cc2)nc2ccccc12	62*	.	79*	16*	76*	24	80*
CCn1nccc1NC(=O)c1csc([C@H]2C[C@H](O)[C@@H](CO)O2)n1	.	.	.	.	-6	.	.
COc1cc(/C=C2\CCc3c2nc2ccccc2c3C(=O)O)cc(OC)c1OC	.	7	52*	1	57*	.	54*
COC(=O)[C@H](CC(C)C)NC(=O)/C=C/[C@H]1O[C@@H](n2ccc(=O)[nH]c2=O)[C@H](O)[C@@H]1O	.	.	.	.	-8	.	.
CCOC(=O)c1sc(NC(=O)c2cccs2)cc1C	42	18	60*	-4	49	-42	60*
COc1ccccc1-c1csc(C(O)(c2ccccc2)C(F)(F)F)n1 (stereo not given)	.	.	.	.	8	.	.
O=C1CCCCCC(=O)[C@H](O)C[C@H](c2ccccc2)O1	.	.	.	.	-21	.	.
COc1ccc(CNC(=O)c2noc3c2CCCCC3)cc1	7	15	3	0	-7	-5	-12
CC(/C=N/NC(=O)c1ccco1)=C\c1ccccc1	41	35	63*	10	69*	-9	63*
Cc1cc(OCC(=O)Nc2ccc(S(=O)(=O)N3CCN(C)CC3)cc2)ccc1Br	.	-4	.	1	-1	.	.
O=S1(=O)c2cccc3cccc(c23)N1Cc1ccc(-c2nnco2)cc1	6	4	1	2	8	-3	4
